# Structures can show the parent of a compound that is named as a salt.
# Test system: MDA-MB-468
# Assay: phospho-S6 immunofluorescence (DAPI-normalised), per-plate z-score; higher = higher phospho-S6 signal (less pathway suppression)
# Conditions: co-treatment: lapatinib 1 uM; 24 h
# Method: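 GPCR-targeted compound library (MedChemExpress HY-L006) tested on MDA-MB-468 PTEN-null TNBC cells in 384-well plates at 0.1, 1 or 10 uM, combined with vehicle, GDC0941 450 nM or lapatinib 1 uM, for 24 h. Phospho-S6 (S240/244) immunofluorescence normalised to DAPI and expressed as a per-plate z-score; values are the mean of biological triplicates.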
row,SMILES,phospho-S6 immunofluorescence (z-score)
1,OCc1cc(C(O)CNCCCCCCOCCCCc2ccccc2)ccc1O (configuration not stated) [Salmeterol (xinafoate)] (compound 10 µM),-2.27
2,NCCCC[C@H](NC(=O)[C@@H]1CCCN1C(=O)[C@@H]1CSSC[C@H](NC(=O)CNC(=O)CNC(=O)CN)C(=O)N[C@@H](Cc2ccc(O)cc2)C(=O)N[C@@H](Cc2ccccc2)C(=O)N[C@@H](CCC(N)=O)C(=O)N[C@@H](CC(N)=O)C(=O)N1)C(=O)NCC(N)=O [Terlipressin] (compound 10 µM),0.98
3,Cc1cc2c(s1)Nc1ccccc1N=C2N1CCN(C)CC1 [Olanzapine] (compound 10 µM),0.3
4,Cc1c(C(=O)NN2CCCCC2)nn(-c2ccc(Cl)cc2Cl)c1-c1ccc(I)cc1 (compound 10 µM),-1.68
5,c1cc(CN2CCCNCCNCCCNCC2)ccc1CN1CCCNCCNCCCNCC1 [Plerixafor (octahydrochloride)] (compound 10 µM),0.37
6,COc1cc(/C=C/C(=O)O)ccc1O [Ferulic acid (sodium)] (compound 10 µM),0.36
7,CC(C)(O)c1ccccc1CC[C@@H](SCC1(CC(=O)O)CC1)c1cccc(/C=C/c2ccc3ccc(Cl)cc3n2)c1 [Montelukast (sodium)] (compound 10 µM),0.97
8,CC(C)COc1ccc(CNC(=O)N(Cc2ccc(F)cc2)C2CCN(C)CC2)cc1 [Pimavanserin tartrate] (compound 10 µM),-6.18
9,CN(C)CCOC(c1ccccc1)c1ccccc1 [Diphenhydramine (hydrochloride)] (compound 10 µM),-0.09
10,CN1CCCC(n2nc(Cc3ccc(Cl)cc3)c3ccccc3c2=O)CC1 (configuration not stated) [Azelastine (hydrochloride)] (compound 10 µM),-0.25

# Same assay, conditions: co-treatment: vehicle; 24 h
row,SMILES,phospho-S6 immunofluorescence (z-score)
1,CC(C)COc1ccc(CNC(=O)N(Cc2ccc(F)cc2)C2CCN(C)CC2)cc1 [Pimavanserin] (compound 10 µM),-2.1
2,CNC(=C[N+](=O)[O-])NCCSCc1ccc(CN(C)C)o1 [Ranitidine (hydrochloride)] (compound 10 µM),0.29
3,Cc1noc(-c2ccc(-c3ccc(CC(=O)O)cc3)cc2)c1NC(=O)OC(C)c1ccccc1Cl (configuration not stated) (compound 10 µM),0.02
4,Cc1ccc(N(CC2=NCCN2)c2cccc(O)c2)cc1 [Phentolamine (mesylate)] (compound 10 µM),-0.58
5,O=c1n(CCCN2CCN(c3cccc(Cl)c3)CC2)nc2ccccn12 [Trazodone (hydrochloride)] (compound 10 µM),-0.51
6,CCCCc1nc(Cl)c(CO)n1Cc1ccc(-c2ccccc2-c2nnn[nH]2)cc1 [Losartan (potassium)] (compound 10 µM),0.81
7,O=c1ccccn1CC1(O)CCN(Cc2ccccc2)CC1 (compound 10 µM),0.48
8,Cc1cc2c(cc1CC(=O)c1sccc1S(=O)(=O)Nc1onc(C)c1Cl)OCO2 [Sitaxsentan (sodium)] (compound 10 µM),0.45
9,CNCC(O)c1ccc(O)c(O)c1 [L-Epinephrine] (compound 10 µM),-0.3
10,CCCc1c2oc(C(=O)O)cc(=O)c2cc2c(=O)cc(C(=O)O)n(CC)c12 [Nedocromil] (compound 10 µM),-1.01
11,COc1cc(C(=O)NS(=O)(=O)c2ccccc2C)ccc1Cc1cn(C)c2ccc(NC(=O)OC3CCCC3)cc12 [Zafirlukast] (compound 10 µM),0.19
12,CCCCCNC(=N)N/N=C/c1c[nH]c2ccc(OC)cc12 [Tegaserod (maleate)] (compound 10 µM),-10.3
13,Cc1cc2c(cc1Cl)N(C(=O)Nc1ccc(Oc3cccnc3C)nc1)CC2 (compound 10 µM),-1.44
14,Cc1ccc(-c2n[nH]c3c2C(c2cccc(O)c2)N(c2ccc(C(=O)O)cc2)C3=O)cc1 (configuration not stated) (compound 10 µM),-0.12
15,CC1(C)O[C@@H]2C[C@H]3[C@@H]4C[C@H](F)C5=CC(=O)C=C[C@]5(C)[C@@]4(F)[C@@H](O)C[C@]3(C)[C@]2(C(=O)CO)O1 [Fluocinolone (Acetonide)] (compound 10 µM),-0.53
16,CCCCCCCCOc1ccccc1C(=O)Nc1ccc(C(=O)OCC[N+](C)(CC)CC)cc1 [Otilonium (bromide)] (compound 10 µM),0.94
17,C[C@H]1C[C@H]2[C@@H]3CCC4=CC(=O)C=C[C@]4(C)[C@H]3C(=O)C[C@]2(C)[C@@]1(O)C(=O)CO [Meprednisone] (compound 10 µM),-0.52
18,COc1nc(C)nc(Cl)c1NC1=NCCN1 [Moxonidine] (compound 10 µM),0.7
19,Cc1ccc(NC(=S)NNc2c([N+](=O)[O-])cc(C(F)(F)F)cc2[N+](=O)[O-])cc1Cl (compound 10 µM),-0.73

row,SMILES,phospho-S6 immunofluorescence (z-score)
1,CC(C)Cc1ccc([C@@H](C)C(=O)NS(C)(=O)=O)cc1 [Reparixin (L-lysine salt)] (compound 10 µM),-0.67
2,O=C(NCCCN1CCC2(CC1)OCc1ccccc12)[C@H]1CCCN1Cc1ccccc1 (compound 10 µM),-0.4
3,COc1cc2c(cc1OC)CN(C(=O)[C@@H](NCc1ccncc1)C(C)(C)C)CC2 (compound 10 µM),-0.05
4,C[C@@H]1C[C@H]2[C@@H]3CCC4=CC(=O)C=C[C@]4(C)[C@@]3(Cl)[C@@H](O)C[C@]2(C)[C@@]1(OC(=O)c1ccco1)C(=O)CCl [Mometasone furoate] (compound 10 µM),-1.92
5,CN(C)CCC(c1ccc(Br)cc1)c1ccccn1 (configuration not stated) [Brompheniramine (maleate)] (compound 10 µM),0.3
6,Cc1nc2c([nH]1)-c1ccccc1N(C(=O)c1ccc(NC(=O)c3ccccc3-c3ccccc3)cc1)CC2 [Conivaptan (hydrochloride)] (compound 10 µM),0.94
7,CC(C)=CCC[C@](C)(O)[C@H]1CC[C@]2(C)[C@@H]1[C@H](O)C[C@@H]1[C@@]3(C)CC[C@H](O)C(C)(C)[C@@H]3[C@@H](O)C[C@]12C [(20S)-Protopanaxatriol] (compound 10 µM),-0.03
8,O=C(CN1C(=O)C2(CCCC2)NC[C@H]1c1cc(F)cc(F)c1)Nc1ccc2c(c1)C[C@@]1(C2)C(=O)Nc2ncccc21 [MK-3207 (Hydrochloride)] (compound 10 µM),-0.48
9,OCc1cc(C(O)CNCCCCCCOCCCCc2ccccc2)ccc1O (configuration not stated) [Salmeterol (xinafoate)] (compound 10 µM),2.28
10,NCCCC[C@H](NC(=O)[C@@H]1CCCN1C(=O)[C@@H]1CSSC[C@H](NC(=O)CNC(=O)CNC(=O)CN)C(=O)N[C@@H](Cc2ccc(O)cc2)C(=O)N[C@@H](Cc2ccccc2)C(=O)N[C@@H](CCC(N)=O)C(=O)N[C@@H](CC(N)=O)C(=O)N1)C(=O)NCC(N)=O [Terlipressin] (compound 10 µM),0.08
11,Cc1cc2c(s1)Nc1ccccc1N=C2N1CCN(C)CC1 [Olanzapine] (compound 10 µM),0.35
12,Cc1c(C(=O)NN2CCCCC2)nn(-c2ccc(Cl)cc2Cl)c1-c1ccc(I)cc1 (compound 10 µM),-2.82
13,c1cc(CN2CCCNCCNCCCNCC2)ccc1CN1CCCNCCNCCCNCC1 [Plerixafor (octahydrochloride)] (compound 10 µM),-0.74
14,COc1cc(/C=C/C(=O)O)ccc1O [Ferulic acid (sodium)] (compound 10 µM),0.33
15,CC(C)(O)c1ccccc1CC[C@@H](SCC1(CC(=O)O)CC1)c1cccc(/C=C/c2ccc3ccc(Cl)cc3n2)c1 [Montelukast (sodium)] (compound 10 µM),1.39
16,CC(C)COc1ccc(CNC(=O)N(Cc2ccc(F)cc2)C2CCN(C)CC2)cc1 [Pimavanserin tartrate] (compound 10 µM),-5.03
17,CN(C)CCOC(c1ccccc1)c1ccccc1 [Diphenhydramine (hydrochloride)] (compound 10 µM),0.32
18,CN1CCCC(n2nc(Cc3ccc(Cl)cc3)c3ccccc3c2=O)CC1 (configuration not stated) [Azelastine (hydrochloride)] (compound 10 µM),0.16

# Reference: the supplement of paper PMC7411640
